# According to PubChem BioAssay (EPA / NIEHS):
# Values joined by “and” are separate entries in the source; they are usually repeats but may differ in a detail not shown here. Equal values may be shown once. Where a structure was tested more than once in an assay, its records may differ in their call. Active and inactive are the calls of the source. How the source made its calls: active means hit-call score of the fitted dose curve at least 0.9, where 1 is the maximum; inactive means score below 0.9.
# Experiments:
# [1] = read-out: Matrix Metallopeptidase 1 (MMP1), MMP1 (gene 4312); assay: BSK_BE3C_MMP1: BioMAP Diversity Plus: BE3C Assay for Matrix Metallopeptidase 1 (MMP1) Biomarker Activity (AID 2283024); conditions: primary human bronchial epithelial cells; actives raise or lower the signal
# In short: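 Human primary bronchial epithelial cells (BE3C system) dosed for 24 h; MMP-1 quantified by ELISA. Bidirectional fit against DMSO; cytotoxicity tracked in parallel cultures by SRB total-protein staining.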
# [2] = BSK_3C_Vis: BioMAP Diversity Plus: 3C Assay for Morphology Visualization (AID 2283025); conditions: primary human endothelial cells (HUVEC);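 further: fitted both ways so gain or loss versus DMSO counts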;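 on AC50: light microscopy image of cell morphology used as background control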
# In short: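 Human umbilical vein endothelial cell morphology was inspected by light microscopy 24 h after chemical dosing; scored bidirectionally relative to DMSO.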
# [3] = read-out: Pselectin, SELP (gene 6403); assay: BSK_4H_Pselectin: BioMAP Diversity Plus: 4H Assay for Pselectin Biomarker Activity (AID 2283026); conditions: primary human endothelial cells (HUVEC); actives raise or lower the signal
# In short: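 Primary human umbilical vein endothelial cells were treated 24 h, and cell-surface P-selectin was then quantified by ELISA. Bidirectional fit versus DMSO; cytotoxicity checked in parallel cultures by SRB total-protein staining.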
# [4] = BSK_4H_SRB: Viability Assessment in the BioMAP Diversity Plus: 4H Assay (AID 2283027); conditions: primary human endothelial cells (HUVEC);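 further: cells exposed to compound for 24 h before staining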;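 on AC50: curves fitted both ways versus DMSO so AC50 may be loss or gain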
# In short: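 Human umbilical vein endothelial cells were dosed with chemical and, after 24 h, fixed with 10% TCA, stained with 0.1% sulforhodamine B, and read at 560 nm to give total protein as a cytotoxicity measure. Bidirectional fitting relative to DMSO control.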
# [5] = BSK_BE3C_SRB: Viability Assessment in the BioMAP Diversity Plus: BE3C Assay (AID 2283028); conditions: primary human bronchial epithelial cells;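 on AC50: fitted both ways so AC50 may mark signal gain or loss versus DMSO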
# In short: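 Human primary bronchial epithelial cells were exposed to test chemicals for 24 h. Total protein in parallel cultures was then measured by staining with 0.1% sulforhodamine B after 10% TCA fixation, with absorbance read at 560 nm. Activity was fitted bidirectionally against DMSO.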
# [6] = read-out: Thrombomodulin, THBD (gene 7056); assay: BSK_3C_Thrombomodulin: BioMAP Diversity Plus: 3C Assay for Thrombomodulin Biomarker Activity (AID 2283029); conditions: primary human endothelial cells (HUVEC); actives raise or lower the signal
# In short: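 Human umbilical vein endothelial cells were exposed to chemicals for 24 h; cell-surface thrombomodulin quantified by ELISA, with bidirectional fitting against DMSO baseline.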
# [7] = read-out: Urokinase-type plasminogen activator receptor (uPAR), PLAUR (gene 5329); assay: BSK_4H_uPAR: BioMAP Diversity Plus: 4H Assay for Urokinase-type plasminogen activator receptor (uPAR) Biomarker Activity (AID 2283030); conditions: primary human endothelial cells (HUVEC); actives raise or lower the signal
# In short: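 Primary human umbilical vein endothelial cells were exposed to chemical for 24 h before cell-surface uPAR was quantified by ELISA. Activity was fitted bidirectionally against the DMSO negative control baseline.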
# [8] = read-out: Vascular endothelial growth factor receptor 2 (Homo sapiens) (UniProt P35968); assay: BSK_4H_VEGFRII: BioMAP Diversity Plus: 4H Assay for Vascular endothelial growth factor receptor 2 (VEGFR2) Biomarker Activity (AID 2283031); conditions: primary human endothelial cells (HUVEC); actives raise or lower the signal;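 on AC50: cell-surface VEGFR2 protein level quantified by ELISA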
# In short: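 Primary human umbilical vein endothelial cells in the BioMAP 4H system were dosed with test chemical, and 24 h later VEGFRII was measured by ELISA. Activity was fitted bidirectionally against DMSO as negative control and baseline.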
# [9] = read-out: Human Leukocyte Antigen - DR isotype (HLADR), HLA-DRA (gene 3122); assay: BSK_BE3C_HLADR: BioMAP Diversity Plus: BE3C Assay for Human Leukocyte Antigen - DR isotype (HLADR) Biomarker Activity (AID 2283032); conditions: primary human bronchial epithelial cells; actives raise or lower the signal
# In short: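 Human primary bronchial epithelial cells (BE3C system) exposed to compound for 24 hours; cell-surface HLA-DR measured by ELISA, fitted bidirectionally relative to DMSO. Total protein by SRB in parallel cultures tracked cytotoxicity.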
compound,measurement,setting,value
Oc1cc2ccccc2cc1O,outcome,[1],inactive
same,outcome,[2],inactive
same,outcome,[3],inactive
same,outcome,[4],inactive
same,outcome,[5],inactive
same,outcome,[6],inactive
same,outcome,[7],inactive
same,outcome,[8],inactive
same,outcome,[9],inactive
Cc1ccc(C(=O)c2ccccc2)cc1,outcome,[1],inactive
same,AC50,[2],38.9 µM (active)
same,AC50,[3],31.2 µM (active)
same,AC50,[4],36.5 µM (active)
same,outcome,[5],inactive
same,outcome,[6],inactive
same,outcome,[7],inactive
same,outcome,[8],inactive
same,outcome,[9],inactive
O=C1OC2(c3ccccc31)c1cc(I)c(O)c(I)c1Oc1c2cc(I)c(O)c1I,AC50,[1],3.22 µM (active)
same,AC50,[2],22.5 µM (active)
same,AC50,[3],12 µM (active)
same,outcome,[4],inactive
same,AC50,[6],7.01 µM (active)
same,AC50,[7],8.51 µM (active)
same,AC50,[8],3.36 µM (active)
same,AC50,[9],4.33 µM (active)
CCCCCc1ccc(O)cc1,AC50,[1],30.2 µM (active)
same,AC50,[2],12.1 µM (active)
same,AC50,[3],13.3 µM (active)
same,AC50,[4],15.8 µM (active)
same,AC50,[5],26 µM (active)
same,AC50,[7],20 µM (active)
same,outcome,[8],inactive
same,AC50,[9],27.2 µM (active)
O=C(O)C(F)(F)OC(F)(F)C(F)(F)OC(F)(F)C(F)(F)OC(F)(F)C(F)(F)C(F)(F)C(F)(F)F,AC50,[1],5.81 µM (active) and 5.41 µM (active)
same,AC50,[3],48.1 µM (active) and 54.2 µM (active)
same,AC50,[4],47.9 µM (active) and 52.7 µM (active)
same,AC50,[5],7.88 µM (active) and 7.84 µM (active)
same,AC50,[7],43.5 µM (active) and 43.6 µM (active)
same,AC50,[8],47.7 µM (active)
same,outcome,[8],inactive
same,AC50,[9],3.73 µM (active) and 3.7 µM (active)
CCCCC(CC)C(=O)OCCOCCOCCOCCOC(=O)C(CC)CCCC (configuration not stated),outcome,[1],inactive
same,outcome,[2],inactive
same,outcome,[3],inactive
same,outcome,[4],inactive
same,outcome,[5],inactive
same,outcome,[7],inactive
same,outcome,[8],inactive
same,outcome,[9],inactive
CC1=NN(c2ccccc2)C(=O)C1,outcome,[1],inactive
same,outcome,[2],inactive
same,outcome,[3],inactive
same,outcome,[4],inactive
same,outcome,[5],inactive
same,outcome,[7],inactive
same,outcome,[8],inactive
same,outcome,[9],inactive
CCCCC=O,outcome,[1],inactive
same,outcome,[2],inactive
same,outcome,[3],inactive
same,outcome,[4],inactive
same,outcome,[5],inactive
same,outcome,[7],inactive
same,outcome,[8],inactive
same,outcome,[9],inactive
OCC(CO)(CBr)CBr,outcome,[1],inactive
same,outcome,[2],inactive
same,outcome,[3],inactive
same,outcome,[4],inactive
same,outcome,[5],inactive
same,outcome,[7],inactive
same,outcome,[8],inactive
same,outcome,[9],inactive
O=C(NCc1ncc(C(F)(F)F)cc1Cl)c1c(Cl)cccc1Cl,outcome,[1],inactive
same,outcome,[2],inactive
same,outcome,[3],inactive
same,outcome,[4],inactive
same,outcome,[5],inactive
same,outcome,[7],inactive
same,outcome,[8],inactive
same,outcome,[9],inactive
CCCCCCCCCCCC,outcome,[1],inactive
same,outcome,[3],inactive
same,outcome,[4],inactive
same,outcome,[5],inactive
same,outcome,[7],inactive
same,AC50,[8],28 µM (active)
same,outcome,[8],inactive
same,AC50,[9],5.83 µM (active) and 5.29 µM (active)
O=C(NO)c1ccccc1,outcome,[1],inactive
same,outcome,[2],inactive
same,outcome,[3],inactive
same,outcome,[4],inactive
same,outcome,[5],inactive
same,outcome,[7],inactive
same,outcome,[8],inactive
same,outcome,[9],inactive
COC1=CC(=O)C[C@@H](C)[C@]12Oc1c(Cl)c(OC)cc(OC)c1C2=O,outcome,[1],inactive
same,outcome,[3],inactive
same,outcome,[4],inactive
same,outcome,[5],inactive
same,outcome,[6],inactive
same,outcome,[7],inactive
same,outcome,[8],inactive
same,outcome,[9],inactive
CCCCc1oc2ccccc2c1C(=O)c1cc(I)c(OCCN(CC)CC)c(I)c1,AC50,[1],25 µM (active)
same,AC50,[2],9.65 µM (active)
same,AC50,[3],9.72 µM (active)
same,AC50,[4],13.1 µM (active)
same,AC50,[5],25.4 µM (active)
same,AC50,[7],15.1 µM (active)
same,AC50,[8],21.2 µM (active)
same,AC50,[9],15.1 µM (active)
CC(=O)Nc1ccc(O)cc1,outcome,[1],inactive
same,outcome,[2],inactive
same,outcome,[3],inactive
same,outcome,[4],inactive
same,outcome,[5],inactive
same,outcome,[7],inactive
same,outcome,[8],inactive
same,outcome,[9],inactive
